aSyn rescue: rescues yeast growth from alpha-synuclein toxicity | Yeast expressing alpha-synuclein, growth rescue, BacTiter-Glo, 24 h | Potency, µM (titrated, usually from 46.1 µM), without a hit: top-dose growth rescue (activation), actives largely listed as activators | hit rate 0.14% among 370,000; further: % of control where 0% means no effect; nearly all actives have a fitted effect of over 65% in size
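Rescue of yeast growth: cells expressing toxic alpha-synuclein, induced in galactose at OD600 0.02, incubated with compound 24 h at 30 C. ATP luminescence quantified growth; inhibitors of toxicity appear as activators.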
ClpP mod: qHTS Assay for Activators of ClpP. Potency, µM (highest dose often 57.5 µM), inactives show at the top dose activity change, negative = active. ATP-dependent Clp protease proteolytic subunit (Bacillus subtilis (strain 168)), P80244. purified B. subtilis ClpP, FRET peptide cleavage, 20 min. AID 651965, 2013. hit rate 1.9% among 340,000; active means well fitted falling curve with a large enough effect; inconclusive means small, poorly fitted or top-dose-only effect; inactive means no such curve, though single readings can be large or run the other way; further: the source files actives as falling curves though it sought activators and does not explain the sign; nearly all actives have a fitted effect of over 65% in size
Target sequence (P80244 whole entry, looked up): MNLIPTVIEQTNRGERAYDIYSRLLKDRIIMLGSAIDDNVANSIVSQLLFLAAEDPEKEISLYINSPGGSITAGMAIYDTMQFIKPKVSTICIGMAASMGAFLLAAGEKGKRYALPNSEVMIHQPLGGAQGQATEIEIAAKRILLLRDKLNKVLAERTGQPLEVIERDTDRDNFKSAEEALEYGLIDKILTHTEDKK
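ClpP 10 microg/mL final, pH 8 Tris/KCl buffer with BSA, glycerol, Tween-20; compound pinned in; FRET-FV substrate; RT 20 min; Ex320/Em430; ΔFRET vs ADEP 5.8 microM, DMSO, no enzyme.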
TDP43 rescue: TDP-43 toxicity inhibition in yeast | Potency, µM (highest dose often 46.1 µM), for the others: at the top dose growth rescue (activation), actives largely listed as activators | AID 652104 | hit rate 1.8% among 410,000 | TDP-43 expressing yeast growth rescue, BacTiter-Glo, 24 h; further: % of control where 0% means no effect; nearly all actives have a fitted effect of over 50% in size
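Yeast expressing TDP-43 (pregrown in raffinose, seeded at OD600=0.02 in galactose medium) exposed to compounds 24 hr at 30 deg C. Growth read by BacTiter-Glo luminescence; rescue of toxicity appears as increased signal.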
Mm-Cpn inhibitor: inhibitors of Methanococcus maripaludis chaperonin TRiC (MmCpn); Potency, µM (top dose mostly 76.9 µM), for the others: at the highest dose activity, negative = inhibition, most hits filed as inhibitors; purified Mm-Cpn ATPase, ADP Transcreener TR-FRET; hit rate 0.031% among 330,000; further: on the % scale 0 is the no-effect control and ±100 the full control effect; nearly all actives have a fitted effect of over 80% in size
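Purified archaeal chaperonin (25 nM final) was preincubated with compound for 10 min at 37°C, then ATP (10 uM final) was added for 30 min at 37°C in Tris pH 7.4/KCl/MgCl2/DTT buffer. ADP was quantified by HTRF Transcreener TR-FRET.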
FUS yeast rescue: FUS proteinopathy suppression in yeast; hit rate 0.24% among 390,000; Potency, µM (doses to about 76.6 µM), actives largely listed as activators; S. cerevisiae FUS-expressing, growth rescue, OD600, 24 h;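 further: plate controls were DMSO vehicle for no effect and reference control for full effect; nearly all actives have a fitted effect of over 55% in size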
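Quantitative HTS measuring growth restoration of FUS-toxic yeast. Galactose-induced cells (OD 0.005) were exposed 24hr at 30C to compounds at several concentrations, then absorbance at 600 nm was recorded.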
Abeta yeast res: A-beta toxicity reversal in yeast; yeast expressing A-beta42, growth rescue, OD600, 48 h; response scale: 0% DMSO, 100% iron-clioquinol control; AID 1347071; Potency, µM (highest dose often 46.1 µM), actives largely listed as activators; hit rate 0.063% among 410,000; further: nearly all actives have a fitted effect of over 55% in size
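Yeast A-beta toxicity model in growth medium with pinned compounds, 48 h at 30 C; growth read as absorbance at 600 nm. Normalized to FeCl3/clioquinol equimolar mix (positive) and DMSO (negative).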
* hit, by the source's call; i = inactive; ? = inconclusive; · = no result given; ! = repeats disagree; [ ] = remark or other dose. Only some compounds are listed: those with a hit (about 3.6% of all), similar ones and a draw of the others. Unless noted, the call rests on the fitted dose curve; in most records, active means well fitted curve in the direction sought with a large enough effect; inconclusive means small, poorly fitted or top-dose-only effect, or another doubt; inactive means no such curve, though single readings can be large; an effect the other way counts as inactive or inconclusive. Potency means the concentration at half of the fitted maximal effect.

SMILES	aSyn rescue	ClpP mod	TDP43 rescue	Mm-Cpn inhibitor	FUS yeast rescue	Abeta yeast res
CC(C)C(=O)Nc1ccc2c(c1)C(=O)N(CCC(=O)O)C2=O	3.1%	28.2µM*	-8.4%	-3.8%	i	i
O=C(NC1CCCCCC1)c1ccc(CS(=O)c2cccc(Cl)c2)o1 (stereo not given)	·	-0.4%	27.9%	·	i	i
CCCc1c(C)nc2ccc(OC)cc2c1SCCC(=O)O	4.0%	12.6µM*	9.4%	-9.1%	i	i
CN(C)c1ccc(-c2nn3c(-c4cc(-c5ccccc5)n[nH]4)nnc3s2)cc1	-2.0%	?	·	·	·	·
O=C(CCN1CCCCCC1)Nc1ccc2c(c1)OCCO2	-24.1%	14.1µM*	5.5%	0.6%	i	i
Cc1ccc(CN2CCN(/N=C/c3sccc3C)CC2)c(C)c1	-7.4%	28.2µM*	10.2%	0.7%	·	i
Cc1cccc(Oc2cnn(C(C)(C)C)c(=O)c2Cl)c1	9.7%	3.8%	10µM*	-1.5%	i	i
O=C(NCCN1CCN(c2cccc(Cl)c2)CC1)Nc1ccccc1C(F)(F)F	·	-1.4%	9.2%	·	i	i
O=C(c1ccccc1)N1c2ncnn2C2(CCCCC2)[C@@H]2CCCC[C@@H]21	·	-3.9%	35.5µM*	·	i	i
Nc1nc(SCC(=O)Nc2cccc(C(F)(F)F)c2)n[nH]1	·	-2.0%	4.8%	·	i	i
Cc1ccc(-n2nc(CO)c(C(=O)NCc3ccccn3)n2)cc1C	·	-4.9%	1.6%	·	i	i
CCc1cccc(C)c1NC(=O)Cn1cnc2c1c(=O)n(C)c(=O)n2C	·	-3.8%	11.4%	·	i	i
O=C(CSc1nc(-c2ccccc2)c(-c2ccccc2)o1)N1CCOCC1	4.2%	31.6µM*	-17.3%	-6.5%	i	i
Cc1c(C(=O)N2CCN(S(=O)(=O)c3ccccc3)CC2)oc2ccccc12	4.4%	-3.2%	15.8µM*	-1.0%	i	i
Cc1ccc(C)c(N2CCN(c3nc4ccccc4c(=O)n3-c3ccc(Cl)cc3)CC2)c1	·	-3.5%	1.6%	·	i	i
Cc1ccc(C)c(S(=O)(=O)c2cn(Cc3ccccc3)c3cc(F)c(F)cc3c2=O)c1	·	-0.3%	?	·	?	i
CCOc1ccc(NC(=O)CSCc2cnn(-c3ccccc3)c2-n2cccc2)cc1	11.1%	0.4%	20µM*	-11.4%	i	i
Cc1ccc(NC(=O)C2(NC(=O)c3cccc(N4C(=O)CSC4c4ccccc4)c3)CCCCC2)cc1 (stereo not given)	0.6%	-0.8%	-5.9%	-0.9%	28.2µM*	i
S=C(NCCc1cccc(Cl)c1)NCc1ccccc1	·	·	·	0.6%	·	·
Nc1cccc2c1C(=O)N(c1ccccc1)C2=O	-17.1%	-23.6%	35.5µM*	·	i	i
O=C(O)C1C2C=CC(C3CC23)C1C(=O)O (stereo not given)	6.6%	-0.2%	14.1µM*	-0.4%	i	i
CCn1c(C(=O)NCc2cccc(Br)c2)cc2oc3ccccc3c21	·	4.2%	-7.1%	·	i	i
Cc1ccccc1C(=O)N(Cc1sccc1C)C1CCS(=O)(=O)C1 (stereo not given)	·	-1.2%	?	·	i	i
CCOC(=O)C1=C(Nc2ccc(Cl)cc2)OCC1=O	-0.5%	-2.4%	11.2µM*	-10.0%	i	i
O=C(c1nc2nc(-c3ccccc3)cc(C(F)(F)F)n2n1)N1CCOCC1	-5.1%	28.2µM*	-14.6%	-0.8%	i	i
SMILES	aSyn rescue	ClpP mod	TDP43 rescue	Mm-Cpn inhibitor	FUS yeast rescue	Abeta yeast res
COc1cccc(N2CCN(C(=O)CCSCc3ccccc3F)CC2)c1	2.4%	1.2%	15.8µM*	1.2%	i	i
Cc1snc(SCC(=O)c2ccc([N+](=O)[O-])cc2)c1C#N	2.3%	·	22.4µM*	2.2%	i	i
Cc1nn(-c2ccccc2)c(OC(=O)C(C)C)c1Sc1ccc(Cl)cc1	·	-0.1%	?	·	i	i
Cc1ccc(S(=O)(=O)c2nc(-c3ccccc3Cl)oc2N2CCCCCC2)cc1	·	17.8µM*	-6.8%	·	i	i
Cc1ccc(CCNC(=O)c2c(C)nn(-c3ccc(F)cc3)c2-n2cccc2)cc1	8.5%	1.0%	22.4µM*	·	i	i
CC(=O)Nc1cc(C(=O)NCc2ccccc2Cl)ccc1Sc1ccc(F)cc1	·	-3.0%	22.4µM*	·	i	i
COc1ccc2c(c1)c1nnc(SC(C)C)nc1n2C	7.94µM*	-0.9%	·	·	·	·
CC12CCC(=O)N1C(C(=O)Nc1nc(-c3ccccc3Cl)cs1)CS2 (stereo not given)	7.0%	-3.1%	10µM*	-8.8%	i	i
CN(C(=O)COC(=O)c1ccccc1OCC(=O)Nc1ccc(Br)cc1)c1ccccc1	4.6%	-6.3%	·	·	·	·
C=CCn1c(=NC(=O)c2ccco2)sc2cc(C(=O)OC)ccc21	1.2%	22.4µM*	8.0%	-3.8%	i	i
CCNC(=S)NN=C1c2ccccc2-c2ccccc21	-5.2%	·	12.6µM*	-3.2%	i	i
COc1cc2c3nnc(-c4ccccc4)c-3cn(Cc3ccc(F)cc3)c2cc1OC	-16.6%	·	-21.5%	0.9%	i	i
COC(=O)c1c(-c2ccccc2)csc1NC(=O)c1c(-c2ccccc2)noc1C	-1.0%	?	13.5%	?	i	i
COc1cc(NC(=O)C2CC(c3c(F)cccc3Cl)=NO2)cc(OC)c1OC (stereo not given)	-12.7%	·	22.0%	-8.0%	i	i
CCN(CC)C(=O)C1CCCN(c2ncnc3c2cnn3-c2ccc(Cl)cc2)C1 (stereo not given)	2.7%	-12.4%	20µM*	0.4%	?	i
COc1cccc(C2C=C(c3ccc(C)cc3)Nc3c(C(=O)Nc4ccc(F)cc4)cnn32)c1OC (stereo not given)	·	-8.2%	?	·	i	i
O=c1c2c3nc4ccccc4nc3n(-c3ccc4c(c3)OCCO4)c2ncn1CC1CCCO1 (stereo not given)	·	·	·	-1.1%	·	·
Cc1ccc(C)c(Nc2nnc(-c3ccc(C)c(S(=O)(=O)NCC4CCCO4)c3)c3ccccc23)c1 (stereo not given)	·	-18.2%	?	·	i	i
c1ccc(-c2cc(-c3nnco3)c3ccccc3n2)nc1	-0.1%	·	-17.1%	3.6%	i	i
O=c1[nH]c(=O)n([C@H]2C[C@@H](O)[C@@H](CO)O2)cc1F	8.4%	-0.1%	·	·	·	·
Cc1cc(C)c(OCC(=O)N(Cc2ccc(N(C)C)cc2)Cc2ccco2)c(C)c1	·	-3.7%	-12.3%	·	i	i
O=C1CC(c2cc(Br)ccc2F)c2cc3c(cc2N1)CCC3 (stereo not given)	4.47µM*	1.2%	-23.7%	0.2%	i	i
